In PubChem BioAssay (NCI):
This is part of a sample that, as a whole, favours compounds with a hit. Of some 79,000 tested, about 15% had one in any assay. Activity calls are given as the source filed them. Rule as the data show it: active = growth inhibition above about 70%; inactive = the rest.

Assay: NCI Yeast Anticancer Drug Screen. Data for the rad50EPP+ strain (AID 151);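 also: 0% = growth of vehicle-treated control cultures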
Conditions: S. cerevisiae rad50 mutant strain, active compounds read high
Protocol: Growth inhibition of yeast strains with defined genetic alterations is measured as a screen for potential anti-cancer activity. Selected strains with alterations in DNA damage repair or cell cycle control were exposed to compounds and growth inhibition was measured relative to vehicle treated controls. The strain used in this assay is rad50EPP+

Row | SMILES | growth inhibition (at 1.2 µM) | growth inhibition (at 3.7 µM) | growth inhibition (at 11.0 µM) | growth inhibition (at 33.0 µM) | growth inhibition (at 100.0 µM)
1 | O=C1c2ccccc2C(=O)N1CCCC(=O)n1cc(F)c(=O)[nH]c1=O | -25% (inactive) | -16% (inactive) | 27% (inactive) | 69% (inactive) | 88% (active)
2 | COc1nc2c(c(=O)n1C)N=C(c1ccccc1)[C@H](C(CC(=O)c1ccccc1)c1ccccc1)C(c1ccccc1)N2 (stereo not given in full) | -16% (inactive) | -30% (inactive) | -46% (inactive) | -17% (inactive) | -35% (inactive)
3 | O=C1C(Br)=C(c2ccccc2)O/C1=C/C(=O)c1ccc(Br)cc1 | 9% (inactive) | 22% (inactive) | 59% (inactive) | 84% (active) | 86% (active)
4 | N#CNC(N)=Nc1cc2ccccc2c2ccccc12 | 8% (inactive) | 16% (inactive) | 61% (inactive) | 82% (active) | 79% (active)
5 | CC(C)(CCCCC(C)(C)[N+](C)(C)C)[N+](C)(C)C | -3% (inactive) | -4% (inactive) | 0% (inactive) | -1% (inactive) | -2% (inactive)
6 | Nc1n[n+]([O-])c2ccc(Cl)cc2[n+]1[O-] | 53% (inactive) | 77% (active) | 88% (active) | 91% (active) | 94% (active)
7 | COc1ccc(C2C3=C(COC3=O)OC(C)(C)Oc3cc4c(cc32)OCO4)cc1OC (stereo not given) | 5% (inactive) | 4% (inactive) | 4% (inactive) | 4% (inactive) | 12% (inactive)
8 | CC(=O)OCC1OC2OC(=O)NC2C(OC(C)=O)C1OC(C)=O (stereo not given) | -4% (inactive) | 0% (inactive) | -1% (inactive) | -5% (inactive) | -8% (inactive)
